Assay outcomes (PubChem BioAssay)
Hits are enriched below; roughly 2.5% of the tested compounds scored in any of these assays.
D2 ag-1: activates the human D2 dopamine receptor; 360,000 tested, 0.084% active; activation, % (test concentration not listed); P14416; DiscoveRx PathHunter D2 beta-arrestin, luminescence, 90 min; 100% = 57 uM dopamine signal; in the data active = activation above about 40%; inconclusive = between about 15% and that limit
Target sequence (P14416 whole entry, looked up): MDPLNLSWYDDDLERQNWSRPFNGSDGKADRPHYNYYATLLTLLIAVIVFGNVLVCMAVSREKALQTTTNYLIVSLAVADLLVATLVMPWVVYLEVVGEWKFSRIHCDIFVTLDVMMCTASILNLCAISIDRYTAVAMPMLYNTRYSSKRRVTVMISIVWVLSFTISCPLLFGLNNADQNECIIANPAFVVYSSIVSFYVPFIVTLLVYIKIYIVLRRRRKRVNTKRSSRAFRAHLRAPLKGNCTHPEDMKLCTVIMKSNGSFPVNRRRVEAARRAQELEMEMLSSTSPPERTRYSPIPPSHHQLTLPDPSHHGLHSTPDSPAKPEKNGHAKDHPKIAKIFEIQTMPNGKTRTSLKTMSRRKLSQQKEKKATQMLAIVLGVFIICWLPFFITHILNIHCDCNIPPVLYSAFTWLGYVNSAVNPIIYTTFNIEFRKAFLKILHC
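DiscoveRx PathHunter D2 beta-arrestin cells (2,100/well) attached overnight, then compound-stimulated 90 min at 37 C in HBSS/10 mM HEPES/0.1% Tween-20 buffer; beta-galactosidase complementation read by luminescence after 1 h at ambient temperature. Dopamine 57 uM final (EC100) as control.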
D2 ag-2: activates the human D2 dopamine receptor | activation, % at 2 µM | HEK293 T-REx D2 cells, calcium flux agonist mode | 340,000 tested, 0.53% active | P14416 | AID 485358;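 active = activation over 3 SD above normal in the single-dose calcium agonist read, cut at about 30% in these data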
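HEK293 Trex D2 cells, tetracycline-induced, o/n 30 C 5% CO2; no-wash Ca dye, RT 30–90 min; 10-cycle baseline, 23 nl cpd added, kinetic Ca read 180 s; agonist hits = positive Ca response.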
D2 antagonist: D2 dopamine receptor (human) antagonism | HEK293 TREx D2 cells, calcium flux, dopamine EC80 | inhibition, % at 10 µM | 340,000 tested, 2% active | AID 485344; in the data active = inhibition above about 30%; inactive = below that, where a call was filed
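Antagonism is scored as inhibition of an EC80 dopamine-evoked calcium signal in a force-coupled, tetracycline-inducible HEK293 T-REx D2 line, with compound present 180 s before agonist.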
D2 PAM-1: D2 dopamine receptor (human) potentiation; 340,000 tested, 0.34% active; potentiation, % at 10 µM; P14416; HEK293 T-REx D2, calcium flux, EC20 dopamine potentiation;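 active = potentiation over 3 SD above the plate norm, cut at about 30% in these data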
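Potentiation of an EC20 dopamine calcium response measured kinetically over 180 s, after a preceding 180 s compound-only read flagging agonists. Cells: inducible Hek293 Trex D2 line, 4000/well, cultured overnight at 30 C before dye loading.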
D2 PAM-2: positive allosteric modulators of human D2 dopamine receptor; P14416; DiscoveRx D2 beta-arrestin cells, luminescence, 90 min; 100% = 57 uM dopamine signal; potentiation, % (concentration not given with the values); 360,000 tested, 0.23% active; in the data active = potentiation above about 50%; inconclusive = mostly about 30% to 49%
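D2 cells co-treated with compound plus 50 nM dopamine (EC20) for 90 min at 37 deg C to detect potentiation. Beta-arrestin recruitment was read as enzyme-fragment luminescence after 1 h at ambient temperature. Full response was set by 57 uM dopamine.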
Apoferritin bind: candidate novel general anesthetic via apoferritin binding | P02791 | apoferritin/1-aminoanthracene competitive binding, fluorescence | Potency, µM (highest dose often 77.5 µM), most hits filed as inhibitors | 350,000 tested, 0.074% active | AID 485281; active = well fitted inhibition curve with a large enough effect; inconclusive = small, poorly fitted or top-dose-only effect; inactive = no such curve, though single readings can be large or run the other way; also: nearly all actives have a fitted effect of over 20% in size
Target sequence (P02791 2-175 limits assumed): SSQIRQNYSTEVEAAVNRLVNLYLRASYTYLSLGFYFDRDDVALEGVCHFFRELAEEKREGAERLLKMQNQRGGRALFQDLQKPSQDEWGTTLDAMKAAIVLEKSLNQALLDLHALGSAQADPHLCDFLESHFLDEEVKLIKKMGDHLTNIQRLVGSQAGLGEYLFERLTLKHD
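Horse-spleen apoferritin (10 uM) was mixed with 50% saturated 1-aminoanthracene in PBS, exposed to compounds for 10 min at room temperature, and read for fluorescence (ex 380 nm, em 535 nm). Competitive displacement was fitted with a four-parameter Hill equation.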
Each line names hits and unclear results; the compound was inactive in the other large screens; ! = not active in a repeat.

COc1ccc(-n2c(-c3ccc(C)cc3)cc3c2CC(C)(C)CC3=O)cc1Cl	none (no result: D2 ag-1, D2 antagonist, D2 PAM-2)
O=C(NCc1ccccc1)c1ccc(N2CCC3(CC2)CC(c2ccccc2)=NO3)c([N+](=O)[O-])c1	none
COc1ccc(-c2ccc3c(c2)c(C#Cc2ccsc2)c(-c2cc(OC)cc(OC)c2)n3C)cc1	none (no result: D2 ag-2, D2 antagonist, D2 PAM-1, Apoferritin bind)
Cc1cc(C)c(NC(=O)c2ccc3nccnc3c2)c(C)c1	none (no result: Apoferritin bind)
Cc1cc(NC(=O)c2ccc(F)cc2)ccc1-c1cc2ccccc2oc1=O	none (no result: D2 ag-1, D2 ag-2, D2 antagonist, D2 PAM-2)
c1ccc(OCCOCCN2CCc3ccccc3C2)cc1	D2 antagonist 65
Cc1ccc(C(=O)COC(=O)CNC(=O)Cc2ccccc2)cc1	Apoferritin bind inconclusive (no result: D2 ag-2, D2 antagonist, D2 PAM-1)
CC(C)(C)OC(=O)NCCCCCc1nnc(SCc2ccccc2)o1	D2 antagonist 35.8
CCOC(=O)c1c(NC(=O)CSc2ncn[nH]2)sc(C)c1C	D2 antagonist 38
CNCc1c(OCc2ccccc2F)ccc2ccccc12	D2 antagonist 78
CCCCCCOC(=O)C(C#N)c1nc2ccccc2nc1N1CCCCC1 (configuration not stated)	D2 PAM-1 35.1
Cc1ccccc1-n1c(C)n[nH]c1=S	none
CC(=O)NCCC(=O)Nc1ncc(S(=O)(=O)c2ccc([N+](=O)[O-])cc2)s1	D2 PAM-2 52.0 (no result: Apoferritin bind)
Cc1ccccc1C(=O)NC1CCN(Cc2ccccc2)CC1	none
CC1=CC(c2ccc(Cl)cc2)n2nc(NS(=O)(=O)c3ccc(C)cc3)nc2N1 (configuration not stated)	none
CCCCN(C(=O)c1cccc(S(=O)(=O)N2CCN(C)CC2)c1)c1c(N)n(CCCC)c(=O)[nH]c1=O	none (no result: Apoferritin bind)
O=C(/C=C/c1ccc([N+](=O)[O-])cc1)c1cccnc1	none
Cc1cc(OCC(O)CN2CCc3ccccc3C2)ccc1Cl (configuration not stated)	D2 antagonist 79.2, Apoferritin bind inconclusive
Cc1ccc(CC2C(=O)N(CC(=O)O)C(=O)C2C)cc1 (configuration not stated)	D2 antagonist 30.9
c1ccc(CCNCCCOc2cccc3ccccc23)cc1	D2 antagonist 35.2, Apoferritin bind inconclusive
CCOC(=O)c1sc(C)c2c(=O)n(Cc3ccc(Cl)cc3)cnc12	none (no result: D2 PAM-1)
Cc1cc(Cl)ccc1OCC(=O)NCCCn1ccnc1	none
CCN1CCN(C/C(C)=C/c2ccccc2)CC1	none
COc1ccc(CC2(CO)CCN(Cc3cccc4nccnc34)CC2)cc1	Apoferritin bind inconclusive
Cc1ccc(N(C(=O)c2ccc3c(c2)OCO3)C2C=CS(=O)(=O)C2)cc1 (configuration not stated)	none
Cc1cccc(NC(=S)NC2CC3CCCC(C2)N3Cc2cccs2)c1C (configuration not stated)	D2 antagonist 68.6
CN1C(C(=O)Nc2ccc(OC(F)(F)F)cc2)=CC(c2ccc3c(c2)OCO3)=NS1(=O)=O	D2 PAM-1 75.3!
CCOc1ccc(CN(C(=O)c2oc3ccccc3c2C)C2CCS(=O)(=O)C2)cc1 (configuration not stated)	none (no result: D2 ag-2, D2 antagonist, D2 PAM-1)
O=C(Oc1ccc(Br)cc1C(=O)/C=C/c1ccccc1F)c1ccco1	none (no result: D2 ag-2, D2 antagonist, D2 PAM-1, Apoferritin bind)
Cc1[nH]c2ccccc2c1/C=N/Nc1ccc(F)cc1F	D2 antagonist 31.4 (no result: D2 ag-1, D2 PAM-2)
CCN(CC)CCNC(=S)Nc1ccc2nc3n(c(=O)c2c1)CCCCC3	none
COc1ccc(N2C(=O)C(CC(=O)Nc3ccccc3)N(Cc3ccc4c(c3)OCO4)C2=O)cc1 (configuration not stated)	D2 antagonist 43.0
FC(F)(F)c1cccc(N2CCN(Cc3cccnc3)CC2)c1	D2 antagonist 76
Cc1cc(NC(=O)CCC(=O)N(Cc2ccco2)C2(C(=O)NC3CCCC3)CCCCC2)no1	none
Cc1cc(OCC(O)CN2CCc3ccccc3C2)cc(C(C)C)c1 (configuration not stated)	D2 ag-1 inconclusive
Cc1cc(N2CCCCC2)nc(N)n1	D2 ag-2 69, D2 antagonist 60
Cc1ccc(N(CC(=O)NCc2ccc(F)cc2)S(=O)(=O)c2cccs2)cc1	D2 antagonist 46
COC(=O)c1cc2oc3ccccc3c2n1Cc1ccc(Cl)cc1	none (no result: D2 ag-1, D2 antagonist, D2 PAM-2)
COc1ccc(-c2oc3ccccc3c(=O)c2OC(=O)c2ccc(C)cc2)cc1	D2 PAM-1 31
Cc1cc(C)c(NC(=O)CN2C(=O)NC(CCc3ccccc3)C2=O)c(C)c1 (configuration not stated)	D2 antagonist 31.7
CC(=O)Oc1ccc(N2C(=O)CCC2=O)cc1	none
CCN(c1ccccc1)S(=O)(=O)c1ccc(OC)c(NC(=O)CN(C)C)c1	none
CC(C)(C)c1ccc(C(=O)NC(=S)NNC(=O)c2cccs2)cc1	D2 ag-2 51, D2 antagonist 56
CC(C)c1ccc(N=c2c([N+](=O)[O-])nn(-c3ccc4c(c3)OCCO4)n2O)cc1	D2 PAM-2 71, Apoferritin bind inconclusive
COc1cc2c(cc1O)C(Cc1ccc(O)cc1)NCC2 (configuration not stated)	D2 antagonist 74.1
O=C(NC1CCCC1)c1ccccc1-c1nc2ccccc2[nH]1	none
Cc1cc(-c2ccccc2)cc(-c2ccccc2)[n+]1C	none
COc1ccc(-c2nc(CN3CCN(c4ccccc4OC)CC3)c(C)o2)cc1	D2 antagonist 98.5
CCC(C)C(NC(=O)C1CCC(C)CC1)C(=O)NC(CCSC)C(=O)OC (configuration not stated)	none
Cc1cc2n(n1)C(c1ccccc1)CC(c1ccc(Br)cc1)=N2 (configuration not stated)	D2 antagonist 51.6
C=CCSc1nc2sc(C)c(C)c2c(=O)n1CC=C	none
CCCOc1ccc(C2c3c(oc4ccccc4c3=O)C(=O)N2CCCN2CCOCC2)cc1 (configuration not stated)	D2 antagonist 36
CCc1cccc(N=c2c([N+](=O)[O-])nn(-c3ccc4c(c3)OCCO4)n2O)c1	D2 ag-1 inconclusive, D2 PAM-2 inconclusive, Apoferritin bind inconclusive
